# Laboratory results reported in the supplement of paper PMC13094657.
# ± gives the standard deviation of the averaged measurements.
# System: MDA-MB-231
# Assay: cell viability relative to vehicle unstimulated control (fraction); higher = more viable cells
# Conditions: pre-treatment time: 18 h then 24 h IFNg/TNF
# 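Throughout, for cell viability relative to vehicle unstimulated control: viability of the cells left after supernatant collection, read with Deep Blue dye added for 4 h, as absorbance at 570 nm minus 600 nm.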
row,SMILES,cell viability
1,COC(=O)[C@@]1(C)CC[C@]2(C(=O)O)CC[C@]3(C)C(=CC[C@@H]4[C@@]5(C)C[C@H](O)[C@H](O)[C@@](C)(CO)[C@@H]5CC[C@]43C)[C@@H]2C1 [Phytolaccagenin] (compound dose: 10 uM),0.924 ± 0.049
2,C[C@H]1[C@@H](O)O[C@@H]2O[C@@]3(C)CC[C@H]4[C@H](C)CC[C@@H]1[C@@]24OO3 [Dihydroartemisinin] (compound dose: 10 uM),0.978 ± 0.069
3,C[C@@H]1CC[C@]2(C(=O)O[C@@H]3O[C@H](CO)[C@@H](O)[C@H](O)[C@H]3O)CC[C@]3(C)C(=CC[C@@H]4[C@@]5(C)CC[C@H](O[C@@H]6OC[C@H](O)[C@H](O)[C@H]6O)C(C)(C)[C@@H]5CC[C@]43C)[C@@H]2[C@]1(C)O [Ziyuglycoside I] (compound dose: 10 uM),0.947 ± 0.068
4,C=C1C[C@@]23CC[C@H]4[C@@](C)(CCC[C@@]4(C)C(=O)O)[C@@H]2CC[C@]1(O[C@@H]1O[C@@H](CO)[C@@H](O)[C@H](O)[C@@H]1O[C@@H]1O[C@@H](CO)[C@@H](O)[C@H](O)[C@@H]1O)C3 [Steviolbioside] (compound dose: 10 uM),0.904 ± 0.19
5,COC(=O)C1=CO[C@@H](O[C@@H]2O[C@H](CO)[C@@H](O)[C@H](O)[C@H]2O)[C@@H]2[C@H](C)O[C@@H](O)C[C@H]12 [Morroniside] (compound dose: 10 uM),1.015 ± 0.0011
6,C[C@@H]1O[C@@H](O[C@H]2[C@H](OC(=O)[C@]34CCC(C)(C)C[C@H]3C3=CC[C@@H]5[C@@]6(C)C[C@H](O)[C@H](O[C@@H]7O[C@H](CO)[C@@H](O)[C@H](O)[C@H]7O)C(CO)(CO)[C@@H]6CC[C@@]5(C)[C@]3(C)C[C@H]4O)OC[C@H](O)[C@@H]2O)[C@H](O)[C@H](O)[C@H]1O[C@@H]1OC[C@@H](O)[C@H](O)[C@H]1O [Deapioplatycodin D] (compound dose: 10 uM),0.93 ± 0.031
7,C=C1C(=O)O[C@@H]2C[C@@]3(C)CCC[C@H](C)C3=C[C@H]12 [Alantolactone] (compound dose: 10 uM),0.909 ± 0.023
8,CC(C)=CCC[C@](C)(O[C@@H]1O[C@H](CO)[C@@H](O)[C@H](O)[C@H]1O)[C@H]1CC[C@]2(C)[C@@H]1[C@H](O)C[C@@H]1[C@@]3(C)CC[C@H](O[C@@H]4O[C@H](CO)[C@@H](O)[C@H](O)[C@H]4O)C(C)(C)[C@@H]3CC[C@]12C [Ginsenoside F2] (compound dose: 10 uM),0.992 ± 0.033
9,C[C@@H]1[C@H]2[C@H](O[C@@H]3O[C@H](CO)[C@@H](O)[C@H](O)[C@H]3O)OC=C(C(=O)O)[C@H]2C[C@@H]1O [Loganic acid] (compound dose: 10 uM),0.999 ± 0.016
10,CC1=CC[C@@](O)(C(C)C)CC1 [Terpinen-4-ol] (compound dose: 10 uM),1.12 ± 0.0039
11,C=C[C@@]1(C)CC(=O)[C@]2(O)[C@@]3(C)[C@@H](O)CCC(C)(C)[C@@H]3[C@H](O)[C@H](OC(C)=O)[C@@]2(C)O1 [Forskolin] (compound dose: 10 uM),0.785 ± 0.079
12,C=C(C)C1CC=C(C)CC1 (stereo not drawn) [(s)-(-)-limonene] (compound dose: 10 uM),0.944 ± 0.051
13,CC(C)=CCC[C@@H](C)CC=O [Citronellal] (compound dose: 10 uM),1.067 ± 0.0084

# System: MDA-MB-231
# Assay: kynurenine production, fold change vs DMSO IFNg/TNF control; higher = more kynurenine produced (less inhibition)
# Conditions: pre-treatment time: 18 h then 24 h IFNg/TNF
# Summary of the method: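 Fold change over cytokine-stimulated vehicle wells on the same plate is the measure used for kynurenine production, averaged across duplicate plates in the first screening round. MDA-MB-231 cells, seeded 24 h beforehand at 7 × 10^4/well in 96-well plates, were pre-treated 18 h with each natural product in 0.1% DMSO and stimulated 24 h at 37°C with IFNγ (1 U/ml) and TNF (6.25 ng/ml). Supernatants were read at 492 nm following trichloroacetic acid and p-dimethylaminobenzaldehyde treatment, against 0–100 μM standards.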
row,SMILES,kynurenine production
1,C/C=C1\C(=O)C[C@H]2[C@@H]3CCC4=CC(=O)CC[C@]4(C)[C@H]3CC[C@]12C [Guggulsterone] (compound dose: 10 uM),0.324 ± 0.043
2,CC(CC(=O)C[C@@H](C)[C@H]1CC(=O)[C@@]2(C)C3=C(C(=O)C[C@]12C)[C@@]1(C)CCC(=O)C(C)(C)[C@@H]1C[C@@H]3O)C(=O)O (stereo partly drawn) [Ganoderic acid D] (compound dose: 10 uM),0.869 ± 0.11
3,CSC(=O)OCC1=C[C@H](O)[C@H]2C(C(=O)O)=CO[C@@H](O[C@@H]3O[C@@H](CO)[C@@H](O)[C@@H](O)[C@H]3O)[C@H]12 [Paederosidic acid] (compound dose: 10 uM),1.07 ± 0.07
4,CCCCCCCCCCCCCC(=O)O[C@@]12[C@H](O)[C@@H](C)[C@@]3(O)[C@@H](C=C(CO)C[C@]4(O)C(=O)C(C)=C[C@@H]34)[C@H]1C2(C)C [Phorbol 13-myristate] (compound dose: 10 uM),0.635 ± 0.081
5,"CCCCCC(=O)O[C@@H]1[C@@H](C)[C@@]2(O)[C@@H](C=C(CO)C[C@]3(O)C(=O)C(C)=C[C@@H]23)[C@@H]2C(C)(C)[C@]12OC(=O)CCCCC [Phorbol 12, 13-Dihexanoate] (compound dose: 10 uM)",0.896 ± 0.056
6,C=C1CCC[C@]2(C)C=C3OC(=O)C(C)=C3C[C@@H]12 [Atractylenolide I] (compound dose: 10 uM),0.853 ± 0.2
7,CC(C)(O[C@@H]1O[C@H](CO)[C@@H](O)[C@H](O)[C@H]1O)[C@@H]1CC[C@](O)(CO)[C@H]2CC(=O)[C@@](C)(O)[C@@H]2C1 [Atractyloside A] (compound dose: 10 uM),0.854 ± 0.057
8,CC(=O)OCC1=C[C@@H]2OC(=O)C3=CO[C@@H](O[C@@H]4O[C@H](CO)[C@@H](O)[C@H](O)[C@H]4O)[C@H]1[C@@H]32 [Asperuloside] (compound dose: 10 uM),0.923 ± 0.15
9,CC(C)=CCC[C@@](C)(O)[C@H]1CC[C@]2(C)[C@@H]1[C@H](O)C[C@@H]1[C@@]3(C)CC[C@H](O[C@@H]4O[C@H](CO)[C@@H](O)[C@H](O)[C@H]4O[C@@H]4O[C@H](CO)[C@@H](O)[C@H](O)[C@H]4O[C@@H]4OC[C@@H](O)[C@H](O)[C@H]4O)C(C)(C)[C@@H]3CC[C@]12C [Notoginsenoside Ft1] (compound dose: 2 uM),0.86 ± 0.16
10,CC(C)=CCC[C@@H](C)CCO [(R)-Citronellol] (compound dose: 10 uM),0.824 ± 0.11
11,COC(=O)C1=CO[C@@H](O[C@@H]2O[C@H](CO)[C@@H](O)[C@H](O)[C@H]2O)[C@H]2[C@@H]1[C@H](O)C[C@]2(C)O [Shanzhiside methyl ester] (compound dose: 10 uM),0.998 ± 0.16
12,CC1=C2[C@@H](OC1=O)[C@H](O)[C@]13[C@H]4C[C@@H](C(C)(C)C)[C@]15[C@@H](OC(=O)[C@@H]5O)O[C@@]23C(=O)O4 [Ginkgolide K] (compound dose: 10 uM),0.988 ± 0.29
13,C=C1[C@@H]2CC[C@@H]3[C@](C2)(C(=O)[C@@H](O)[C@@H]2C(C)(C)[C@H]4CC(=O)[C@@]32CO4)[C@@H]1OC(C)=O [Maoecrystal A] (compound dose: 10 uM),0.8659 ± 0.0031
14,C=C(CCC=C(C)C)[C@H]1CC[C@]2(C)[C@@H]1[C@H](O)C[C@@H]1[C@@]3(C)CC[C@H](O)C(C)(C)[C@@H]3[C@@H](O[C@@H]3O[C@H](CO)[C@@H](O)[C@H](O)[C@H]3O)C[C@]12C [Ginsenoside Rk3] (compound dose: 10 uM),0.81 ± 0.11
15,C=C1CC[C@H]2C(=C)CC[C@H]3C(=C)C(=O)O[C@@H]3[C@@H]12 [Dehydrocostus Lactone] (compound dose: 10 uM),0.398 ± 0.079
16,CC12CCC(CC1=O)C2(C)C (stereo not drawn) [Camphor] (compound dose: 10 uM),0.832 ± 0.21
17,O=c1cc(-c2ccc(O)c(O)c2)oc2c([C@@H]3O[C@H](CO)[C@@H](O)[C@H](O)[C@H]3O)c(O)cc(O)c12 [Orientin] (compound dose: 10 uM),0.918 ± 0.1
18,C=C1CCC[C@]2(C)CC[C@@H](C(C)(C)O)C[C@@H]12 [Beta-Eudesmol] (compound dose: 10 uM),0.904 ± 0.14
19,COc1ccc(-c2cc(=O)c3c(O)c(OC)c(O[C@@H]4O[C@H](CO[C@@H]5O[C@@H](C)[C@H](O)[C@@H](O)[C@H]5O)[C@@H](O)[C@H](O)[C@H]4O)cc3o2)cc1 [Pectolinarin] (compound dose: 10 uM),0.907 ± 0.2
20,C=C[C@H]1[C@H](O[C@@H]2O[C@H](CO)[C@@H](O)[C@H](O)[C@H]2O)OC=C2C(=O)OCC[C@]21O [Swertiamarin] (compound dose: 10 uM),0.912 ± 0.14
21,Cc1cc(O)cc(O[C@@H]2O[C@H](CO)[C@@H](O)[C@H](O)[C@H]2O)c1 [Orcinol glucoside] (compound dose: 10 uM),0.821 ± 0.095
22,"CC1CCC(C(C)C)C(O)C1 [(1R,2S,5R)-(-)-menthol] (compound dose: 10 uM)",0.806 ± 0.069
23,CC(=O)OC1COC(OC2CCC34CC35CCC3(C)C(C6(C)CCC(C(C)(C)O)O6)C(O)CC3(C)C5CC(OC3OC(CO)C(O)C(O)C3O)C4C2(C)C)C(OC(C)=O)C1O (stereo not drawn) [Isoastragaloside I] (compound dose: 10 uM),0.925 ± 0.059
24,C[C@@H]1O[C@@H](O[C@H]2[C@H](OC(=O)[C@]34CCC(C)(C)C[C@H]3C3=CC[C@@H]5[C@@]6(C)C[C@H](O)[C@H](O[C@@H]7O[C@H](CO)[C@@H](O)[C@H](O)[C@H]7O)C(CO)(CO)[C@@H]6CC[C@@]5(C)[C@]3(C)C[C@H]4O)OC[C@H](O)[C@@H]2O)[C@H](O)[C@H](O)[C@H]1O[C@@H]1OC[C@@H](O)[C@H](O[C@@H]2OC[C@](O)(CO)[C@H]2O)[C@H]1O [Platycodin D] (compound dose: 10 uM),0.354 ± 0.065
25,O=c1c(-c2ccc(O)cc2)coc2c([C@@H]3O[C@H](CO)[C@@H](O)[C@H](O)[C@H]3O)c(O)ccc12 [Puerarin] (compound dose: 10 uM),0.927 ± 0.033
